# Test results from PubChem BioAssay (NCATS).
# Records with an inconclusive call do not appear. The source made the active and inactive calls. Calls come from the whole dose curve; as a rule, active = well fitted curve in the direction sought with a large enough effect; inconclusive = small, poorly fitted or top-dose-only effect, or another doubt; inactive = no such curve, though single readings can be large; an effect the other way counts as inactive or inconclusive.
# Test: qHTS of pediatric cancer cell lines to identify multiple opportunities for drug repurposing: Confirmatory screen for control Hh wild type fibroblast cells (AID 1347121); note: nearly all actives have a fitted effect of over 70% in size
# Conditions: viability qHTS; series mostly up to 45.9 µM
# Method in brief: (§1)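 Cells (500-1,000/well) in growth media were settled 5 h at 37 degrees C, then given compounds for 48 h. Viability was read as CellTiter-Glo luminescence. Primary runs used MIPE at 11 points (0.78 nM-46 µM) and NPC at 8 points (0.59 nM-46 µM); follow-ups used 11 points.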
row,Compound,Potency
1,CCc1c2c(nc3ccc(O)cc13)-c1cc3c(c(=O)n1C2)COC(=O)[C@]3(O)CC,inactive
2,Cc1cn(-c2cc(NC(=O)c3ccc(C)c(Nc4nccc(-c5cccnc5)n4)c3)cc(C(F)(F)F)c2)cn1,inactive
3,CCOc1cc2ncc(C#N)c(Nc3ccc(F)c(Cl)c3)c2cc1NC(=O)C=CCN(C)C,inactive
4,CN[C@H]1CCc2cc(OC)c(OC)c(OC)c2-c2ccc(OC)c(=O)cc21,inactive

# Test: qHTS of pediatric cancer cell lines to identify multiple opportunities for drug repurposing: Confirmatory screen for Rh41 cells (AID 1347123);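 note: 48 h compound exposure; nearly all actives have a fitted effect of over 60% in size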; note: potency is the fitted concentration of half-maximal effect
# Conditions: Rh41 rhabdomyosarcoma cells, viability/cytotoxicity qHTS; series mostly up to 45.9 µM
# Method in brief: as §1
row,Compound,Potency
1,CCS(=O)(=O)c1cccc(-c2cc(C(=O)NC3CCN(C)CC3)c(C)c3[nH]c4ncc(C)cc4c23)c1,657 nM (active)
2,CCc1c2c(nc3ccc(O)cc13)-c1cc3c(c(=O)n1C2)COC(=O)[C@]3(O)CC,261 nM (active)
3,COc1ccc(OC)c(-c2nnc3ccc(-c4ccc(OC)c(O[C@@H]5CCOC5)c4)nn23)c1,2930 nM (active)
4,NCC(=O)Nc1ccc(-n2nc(C(F)(F)F)cc2-c2ccc3c(ccc4ccccc43)c2)cc1,7370 nM (active)
5,Cc1cn(-c2cc(NC(=O)c3ccc(C)c(Nc4nccc(-c5cccnc5)n4)c3)cc(C(F)(F)F)c2)cn1,11700 nM (active)
6,Cc1nc2ccc(CN(C)c3ccc(C(=O)N[C@@H](CCC(=O)O)C(=O)O)s3)cc2c(=O)[nH]1,inactive
7,CS(=O)(=O)N1CCN(Cc2cc3nc(-c4cccc5[nH]ncc45)nc(N4CCOCC4)c3s2)CC1,851 nM (active)

# Test: qHTS of pediatric cancer cell lines to identify multiple opportunities for drug repurposing: Confirmatory screen for RD cells (AID 1347124);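 note: cells exposed to compound for 48 h before viability readout; nearly all actives have a fitted effect of over 65% in size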; note: potency is the fitted concentration of half-maximal effect
# Conditions: RD rhabdomyosarcoma cell viability; series mostly up to 45.9 µM
# Method in brief: as §1
row,Compound,Potency
1,CCS(=O)(=O)c1cccc(-c2cc(C(=O)NC3CCN(C)CC3)c(C)c3[nH]c4ncc(C)cc4c23)c1,2610 nM (active)
2,COc1ccc(OC)c(-c2nnc3ccc(-c4ccc(OC)c(O[C@@H]5CCOC5)c4)nn23)c1,11700 nM (active)
3,NCC(=O)Nc1ccc(-n2nc(C(F)(F)F)cc2-c2ccc3c(ccc4ccccc43)c2)cc1,5220 nM (active)
4,CCOc1cc2ncc(C#N)c(Nc3ccc(F)c(Cl)c3)c2cc1NC(=O)C=CCN(C)C,inactive
5,CN[C@H]1CCc2cc(OC)c(OC)c(OC)c2-c2ccc(OC)c(=O)cc21,104 nM (active)

# Test: qHTS of pediatric cancer cell lines to identify multiple opportunities for drug repurposing: Confirmatory screen for Rh18 cells (AID 1347125); note: nearly all actives have a fitted effect of over 55% in size; note: potency is the fitted concentration of half-maximal effect
# Conditions: Rh18 rhabdomyosarcoma cells, viability; series mostly up to 45.9 µM
# Method in brief: as §1
row,Compound,Potency
1,CCS(=O)(=O)c1cccc(-c2cc(C(=O)NC3CCN(C)CC3)c(C)c3[nH]c4ncc(C)cc4c23)c1,1850 nM (active)
2,COc1ccc(OC)c(-c2nnc3ccc(-c4ccc(OC)c(O[C@@H]5CCOC5)c4)nn23)c1,inactive
3,NCC(=O)Nc1ccc(-n2nc(C(F)(F)F)cc2-c2ccc3c(ccc4ccccc43)c2)cc1,2610 nM (active)
4,CCOc1cc2ncc(C#N)c(Nc3ccc(F)c(Cl)c3)c2cc1NC(=O)C=CCN(C)C,inactive
5,Cc1nc2ccc(CN(C)c3ccc(C(=O)N[C@@H](CCC(=O)O)C(=O)O)s3)cc2c(=O)[nH]1,inactive
6,CS(=O)(=O)N1CCN(Cc2cc3nc(-c4cccc5[nH]ncc45)nc(N4CCOCC4)c3s2)CC1,1070 nM (active)
7,CN[C@H]1CCc2cc(OC)c(OC)c(OC)c2-c2ccc(OC)c(=O)cc21,inactive

# Test: qHTS of pediatric cancer cell lines to identify multiple opportunities for drug repurposing: Confirmatory screen for Rh30 cells (AID 1347126); note: potency is the fitted concentration of half-maximal effect; nearly all actives have a fitted effect of over 55% in size
# Conditions: Rh30 rhabdomyosarcoma cell viability; series mostly up to 45.9 µM
# Method in brief: as §1
row,Compound,Potency
1,CCc1c2c(nc3ccc(O)cc13)-c1cc3c(c(=O)n1C2)COC(=O)[C@]3(O)CC,1470 nM (active)
2,COc1ccc(OC)c(-c2nnc3ccc(-c4ccc(OC)c(O[C@@H]5CCOC5)c4)nn23)c1,4140 nM (active)
3,CS(=O)(=O)N1CCN(Cc2cc3nc(-c4cccc5[nH]ncc45)nc(N4CCOCC4)c3s2)CC1,1070 nM (active)

# Test: qHTS of pediatric cancer cell lines to identify multiple opportunities for drug repurposing: Confirmatory screen for Saos-2 cells (AID 1347127); note: nearly all actives have a fitted effect of over 60% in size; note: potency is the fitted concentration of half-maximal effect
# Conditions: Saos-2 osteosarcoma cell viability; series mostly up to 45.9 µM
# Method in brief: as §1
row,Compound,Potency
1,CCS(=O)(=O)c1cccc(-c2cc(C(=O)NC3CCN(C)CC3)c(C)c3[nH]c4ncc(C)cc4c23)c1,1040 nM (active)
2,CCc1c2c(nc3ccc(O)cc13)-c1cc3c(c(=O)n1C2)COC(=O)[C@]3(O)CC,inactive
3,NCC(=O)Nc1ccc(-n2nc(C(F)(F)F)cc2-c2ccc3c(ccc4ccccc43)c2)cc1,3290 nM (active)
4,CCOc1cc2ncc(C#N)c(Nc3ccc(F)c(Cl)c3)c2cc1NC(=O)C=CCN(C)C,104 nM (active)
5,Cc1nc2ccc(CN(C)c3ccc(C(=O)N[C@@H](CCC(=O)O)C(=O)O)s3)cc2c(=O)[nH]1,inactive

# Test: qHTS of pediatric cancer cell lines to identify multiple opportunities for drug repurposing: Confirmatory screen for OHS-50 cells (AID 1347128);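 note: compound exposure lasted 48 h at 37 degrees C; nearly all actives have a fitted effect of over 55% in size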; note: potency is the fitted concentration of half-maximal effect
# Conditions: OHS-50 osteosarcoma cells viability; series mostly up to 45.9 µM
# Method in brief: as §1
row,Compound,Potency
1,CCc1c2c(nc3ccc(O)cc13)-c1cc3c(c(=O)n1C2)COC(=O)[C@]3(O)CC,inactive
2,Cc1nc2ccc(CN(C)c3ccc(C(=O)N[C@@H](CCC(=O)O)C(=O)O)s3)cc2c(=O)[nH]1,inactive
3,CS(=O)(=O)N1CCN(Cc2cc3nc(-c4cccc5[nH]ncc45)nc(N4CCOCC4)c3s2)CC1,5370 nM (active)

# Test: qHTS of pediatric cancer cell lines to identify multiple opportunities for drug repurposing: Confirmatory screen for SK-N-SH cells (AID 1347129);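 note: cells exposed to compound for 48 h before viability read; nearly all actives have a fitted effect of over 60% in size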; note: potency is the fitted concentration of half-maximal effect
# Conditions: SK-N-SH neuroblastoma cell viability; series mostly up to 46.1 µM
# Method in brief: as §1
row,Compound,Potency
1,CCS(=O)(=O)c1cccc(-c2cc(C(=O)NC3CCN(C)CC3)c(C)c3[nH]c4ncc(C)cc4c23)c1,2090 nM (active)
2,CCc1c2c(nc3ccc(O)cc13)-c1cc3c(c(=O)n1C2)COC(=O)[C@]3(O)CC,3320 nM (active)
3,Cc1cn(-c2cc(NC(=O)c3ccc(C)c(Nc4nccc(-c5cccnc5)n4)c3)cc(C(F)(F)F)c2)cn1,18700 nM (active)
4,Cc1nc2ccc(CN(C)c3ccc(C(=O)N[C@@H](CCC(=O)O)C(=O)O)s3)cc2c(=O)[nH]1,inactive
5,CS(=O)(=O)N1CCN(Cc2cc3nc(-c4cccc5[nH]ncc45)nc(N4CCOCC4)c3s2)CC1,4290 nM (active)
